# This is a sample that favours compounds with a hit; in the whole collection about 19% have one here.
# Marburg entry inh = inhibitors of Marburg virus binding or cell entry | AID 540276 | hit rate 1.8% among 300,000 | Potency, µM (top dose mostly 37.8 µM), for the others: top-dose activity change, negative = inhibition, actives largely listed as inhibitors | Marburg virus pseudotyped entry inhibition, cell reporter; calls by dose curve; tested in HEK293 cells; note: potency is the fitted concentration of half-maximal effect; % is set by controls: 0 for no effect and ±100 for the full control effect
# LASV entry inh = Lassa virus entry inhibition; Lassa virus pseudotype entry inhibition, cell reporter; Potency, µM (highest dose often 37.9 µM), inactives show top-dose activity change, negative = inhibition, most hits filed as inhibitors; hit rate 1.2% among 300,000; AID 540256; calls by dose curve; tested in HEK293 cells; note: potency is the fitted concentration of half-maximal effect; % is set by controls: 0 for no effect and ±100 for the full control effect; nearly all actives have a fitted effect of over 50% in size
# CHX counter = counter-screen for Shiga toxin inhibitors: cycloheximide protein synthesis inhibition. cell reporter, cycloheximide protein synthesis inhibition counterscreen. max response, %. hit rate 12% among 300,000. AID 2314; in the data active = max response mostly above about 13%, no sharp cut-off; inactive = mostly below about 14%; note: read at 38.3 µM for the half of the compounds with a filed dose; 0% is about no effect
# Pf growth 48h = inhibits P. falciparum growth in the first generation, 48 h; P. falciparum luciferase growth in erythrocytes, 48 h; Potency, µM (highest dose often 28.7 µM), for inactives: top-dose activity change, negative = inhibition, usual class: inhibitors; AID 504832; hit rate 5.9% among 310,000; note: potency is the fitted concentration of half-maximal effect; % is set by controls: 0 for no effect and ±100 for the full control effect
#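 Growth was read as firefly luciferase luminescence after a 48 h, 37 C, 5% CO2 exposure of compounds to reporter-bearing P. falciparum cultures (0.1% parasitemia, 2% hematocrit final) in Albumax-supplemented RPMI 1640.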
# Shiga toxin inh = blocks Shiga toxin action in Vero cells. Vero cells, Shiga toxin protein synthesis inhibition reporter. inhibition, % at 38.7 µM. hit rate 9.2% among 290,000; in the data active = inhibition mostly above about 28%, no sharp cut-off; inactive = mostly below about 43%; note: 0% is about no effect
# Pf growth 96h = P. falciparum growth inhibition at 96 hours | AID 504834 | P. falciparum luciferase reporter growth, 96 h | hit rate 6.9% among 320,000 | Potency, µM (titrated, usually from 28.7 µM), inactives show at the top dose activity change, negative = inhibition, actives largely listed as inhibitors; note: potency is the fitted concentration of half-maximal effect; % is set by controls: 0 for no effect and ±100 for the full control effect
#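 Erythrocytes infected with luciferase-expressing P. falciparum were dispensed at 2% hematocrit and 0.05% parasitemia (final), then incubated with compounds 96 hours at 37 C in 5% CO2. Luminescence after detection reagent addition reported growth.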
# * hit, by the source's call; ? = inconclusive; / = not tested or not shown; + = active, no number; [ ] = dose if it differs, or a comment. Unless noted, calls come from the whole dose curve; as a rule, active = well fitted inhibition curve with a large enough effect; inconclusive = small, poorly fitted or top-dose-only effect, or another doubt; inactive = no such curve, though single readings can be large or run the other way.
SMILES,Marburg entry inh,LASV entry inh,CHX counter,Pf growth 48h,Shiga toxin inh,Pf growth 96h
CCC(=O)C1CCCN(C(=O)CCc2nnc(-c3ccc4c(c3)OCO4)o2)C1 (centres undefined),/,/,38*,8%,51*,?
O=C(N/N=C\c1cc(Br)cs1)c1ccncc1,/,/,1,?,36,-12%
CCc1nc2cc([N+](=O)[O-])c([N+](=O)[O-])cc2[nH]1,-4%,0%,-1,-3%,-6,0%
Cc1ccc2c(c1)cc(C(=O)NCc1ccc(F)cc1)n2C,?,2µM*,/,/,/,/
COc1ccc(/C=N/NC(=O)c2cnccn2)c(OC)c1OC,/,/,20,40%,16,18%
CN(C)S(=O)(=O)c1ccc(S(=O)(=O)NCc2ccc3c(c2)OCO3)cc1,8%,18%,-3,2%,6,0%
CCCC(=O)c1ccc(CP(=O)(OCC)OCC)o1,/,/,9,-13%,-4,0%
Cc1ccc(CN2CCN(C(=O)c3cccc4ccccc34)CC2)cc1,?,?,-3,-14%,4,4%
Nc1cc(=O)nc(SCC(=O)NC2CCCCC2)n1-c1ccccc1,-2%,0%,2,4%,5,-12%
COC(=O)N/N=C/c1cn(CCOc2ccccc2OC)c2ccccc12,/,/,14,/,-4,?
O=C1C=C(NC2=CC3OC(c4ccccc4)OCC3OC2=O)CCC1 (centres undefined),?,10µM*,27*,-4%,35*,2%
O=c1c2c([nH]c3ccccc13)C(=C1CCCC1)CC2,6%,0%,1,13µM*,-8,0%
CC1(C)O[C@@H]2C[C@H]3[C@@H]4CCC5=CC(=O)C=C[C@]5(C)[C@@]4(F)[C@@H](O)C[C@]3(C)[C@]2(C(=O)CO)O1,-22%,3%,5,?,9,?
COC(=O)c1sccc1NC(=O)Nc1cccc(F)c1,1%[46.1 µM],-2%[46.1 µM],9.4*,14%,51,35%
CN(c1ccccc1)c1ccc(/C=C(\C#N)c2nnc3n2CCCCC3)cc1[N+](=O)[O-],?,7.1µM*,8,?,13,?
CCOC(=O)c1nn(-c2ccc(F)cc2)cc1O,23%[46.1 µM],-2%,52*,258%,115*,117%
COc1ccc(NC(=O)c2cccs2)cc1O,21%,-15%,58*,174%,70*,140%
CCOc1ccc(Nc2ccc(S(=O)(=O)N3CCN(C)CC3)cc2[N+](=O)[O-])cc1OCC,/,/,/,12µM*,/,?
CC(CC(=O)NC(C)c1ccc2c(c1)OCCO2)c1ccccc1 (centres undefined),?,-24%,4,4%,6,92%
O=C(CCCCCN1C(=O)[C@@H]2Cc3ccccc3CN2C1=O)Nc1ccccc1Cl,/,/,30*,?,30,?
CC(=O)c1sc(NC(=O)c2ccc(F)c(F)c2)nc1C,?,-4%,9,89%,41,/
O=C(N/N=C/c1ccc([N+](=O)[O-])o1)c1ccc(NS(=O)(=O)c2cccs2)cc1,?,?,-1,3.7µM*,-9,0.93µM*
O=C(/C=C/N1CCOCC1)c1ccc(-c2ccccc2)cc1,?,-20%,42*,53%,50,/
CCSc1nsc(NC(=O)Nc2cccc(F)c2)n1,?,?,39*,5.9µM*,/,65%
CCc1nnc(NS(=O)(=O)c2ccc(NC(=O)c3ccc(Cl)cc3)cc2)s1,/,/,-2,?,-9,?
SMILES,Marburg entry inh,LASV entry inh,CHX counter,Pf growth 48h,Shiga toxin inh,Pf growth 96h
O=C(Nc1ccc(F)cc1)NC1CCCCCCC1,1%[46.1 µM],-12%[46.1 µM],61*,51%,108*,19%
CCN1CCN(c2ccc(S(=O)(=O)N3CCCCC3)cc2NC(=O)/C=C/c2cccc(OC)c2OC)CC1,?,?,-2,0%,-14,?
COc1ccc(Nc2nccc(-c3ccc(C#N)cc3)n2)cc1,-10%[46.1 µM],13%[46.1 µM],8,-19%,-12,5.9µM*
CC(C)(C)c1ccccc1NC(=O)CN1C(=O)NC(Cc2ccccc2)C1=O (centres undefined),-5%,1%,/,1%,/,?
CCOC(=O)N1CCN(C(=O)c2ccc3c(c2)sc2nc(-c4ccccc4)cn23)CC1,?,?,53*,-10%,43*,174%
O=C(/C=C/c1cccc(Cl)c1)NCc1cccs1,4%,?,38*,7%,41*,?
CC(=O)Nc1ccc(NC(=O)c2cccc(Oc3ccccc3)c2)cc1,?,0%,-2,15%,-7,12%
Cc1c(Cc2ccc3c(c2)OCO3)sc(NC(=O)C2CC2)c1C(N)=O,7%[46.1 µM],8.9µM*,-1,-15%,-11,-12%
COc1c(CC=C(C)C)cc(C2CC(=O)c3c(O)cc(O)cc3O2)cc1CC=C(C)C (centres undefined),/,/,+,?,19,168%
O=C(Nc1ccc(CN2CCCCC2)cc1)c1cccc(F)c1,?,17%,31*,9%,39*,13%[5.75 µM]
Cc1ccc(NC(=O)C2CCCN(S(=O)(=O)c3c(C)noc3/C=C/N(C)C)C2)c(C)c1 (centres undefined),/,/,-4,?,-1,9.3µM*
O=C(N/N=C/c1ccc([N+](=O)[O-])cc1)c1ccc2nc[nH]c2c1,?,-13%,2,?,20,?
COC(=O)c1ccc(CSc2nnc(NC(=O)C3CC(=O)N(c4ccc5c(c4)OCCO5)C3)s2)cc1 (centres undefined),-21%,15%,20*,13%,2,?
O=C(NCc1ccccn1)c1cc(-c2ccccc2)nc2ccccc12,-25%,15%,-2,?,-10,6%
CCCCn1cc(C(C)(C)C)c(C#N)c1NC(C)=O,/,/,-6,/,-9,-20%
Cc1cc(/C=C2/NC(=O)NC2=O)c(C)n1-c1ccncc1,5%[46.1 µM],/,-2,-1%,16,-2%
COc1cc(C(=O)Nc2ccc3c(c2)N(C(=O)CN2CCN(C)CC2)c2ccccc2CC3)cc(OC)c1OC,?,?,2,13µM*,-2,?
CCn1c2ccccc2c2cc(NC(=O)C(C)Oc3ccccc3)ccc21 (centres undefined),2%,-6%,-1,?,-15,?
Cc1cc(OCC(=O)Nc2ccncc2)ccc1Cl,-9%,?,-1,-4%,30,?
Cc1ccc2[nH]c(C(=O)Nc3ccc(F)cc3)cc2c1,/,/,22*,-11%,/,8.3µM*
COc1cc2[nH]c3c(N4CCN(c5ccc(Cl)cc5)CC4)ncnc3c2cc1OC,?,1%,0,4.1µM*,-7,?
O=C(COc1cccc2ccccc12)NNC(=O)Nc1ccccc1,4%,?,-1,46%,-16,?
O=C(NCc1cccs1)c1noc2c1CCCC2,0%,-4%,15*,36%,37,54%
CCCOc1ccc(C(=O)NC(=S)N2CCN(c3cc4c(cc3F)c(=O)c(C(=O)O)cn4CC)CC2)cc1,19%[46.1 µM],10%,0,15µM*,-5,7%
CCCCCC(=O)NNC1=NCC(Cc2ccccc2)S1 (centres undefined),-1%[46.1 µM],-24%,5,?,-18,7%

# Screening data: PubChem BioAssay, National Center for Advancing Translational Sciences (NCATS)
